Activity calls are given as the source filed them.
How the values were obtained:
[1] = test system: Plasmodium falciparum Sir2 (PF13_0152, Sir2A); test: Plasmodium falciparum Sir2A binding compounds – biochemical, small-molecule microarray, 635 nm fluorescence, primary screen (AID 1098); conditions: fluorescence 635 nm, higher = more signal;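 note: score merges spot fluorescence intensity with its signal-to-noise ratio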
[2] = probe aDKK1 binding to arrayed compounds – biochemical, biotinylated probe, 635/667 nm fluorescence, primary screen (AID 1099); conditions: small-molecule microarray, higher = more signal;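 note: score merges 667nm spot fluorescence with signal to noise across triplicate slides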
[3] = probe aCHRDL2 binding to arrayed compounds – biochemical, biotinylated probe, 635/667 nm fluorescence, primary screen (AID 1100); conditions: small-molecule microarray, higher = more signal
[4] = change in splice reporter luminescence, either direction, cell-based, HEK293, spliceosome inhibition project, primary screen (AID 1101); conditions: HEK293 splicing luciferase reporter, 24 h, higher = more signal, called active from +8 up or from −8 down;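 note: HEK293 cells carrying a splicing-competent luciferase reporter gene; test concentration not given here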
[5] = molecular target: Fibroblast growth factor 10 (Homo sapiens) (UniProt O15520); test: compounds binding fibroblast growth factor 10 – biochemical, small-molecule microarray, 635 nm fluorescence, primary screen (AID 1102); conditions: FGF10 binding, fluorescence 635 nm, higher = more signal
Fibroblast growth factor 10 (Homo sapiens), sequence (O15520 whole entry, looked up): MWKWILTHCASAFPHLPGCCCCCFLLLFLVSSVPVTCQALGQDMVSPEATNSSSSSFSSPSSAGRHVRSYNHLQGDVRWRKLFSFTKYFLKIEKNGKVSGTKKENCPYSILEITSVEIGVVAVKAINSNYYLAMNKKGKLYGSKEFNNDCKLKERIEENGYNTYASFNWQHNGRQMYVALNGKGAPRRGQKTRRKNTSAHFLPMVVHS

[6] = test system: glycogen synthase kinase-3 (GSK3A per assay name; protocol says GSK3B); test: compounds binding glycogen synthase kinase-3 – biochemical, small-molecule microarray, 635 nm fluorescence, GSK3A, primary screen (AID 1103); conditions: fluorescence 635 nm, higher = more signal; note: the record names both GSK3A and GSK3B
[7] = molecular target: Epidermal growth factor receptor (Homo sapiens) (UniProt P00533); test: compounds binding epidermal growth factor receptor – biochemical, small-molecule microarray, 635 nm fluorescence, primary screen (AID 1104); conditions: EGFR binding, higher = more signal;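 note: score merges 667 nm emission intensity with spot signal to noise over triplicate slides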
Epidermal growth factor receptor (Homo sapiens), sequence (P00533 whole entry, looked up): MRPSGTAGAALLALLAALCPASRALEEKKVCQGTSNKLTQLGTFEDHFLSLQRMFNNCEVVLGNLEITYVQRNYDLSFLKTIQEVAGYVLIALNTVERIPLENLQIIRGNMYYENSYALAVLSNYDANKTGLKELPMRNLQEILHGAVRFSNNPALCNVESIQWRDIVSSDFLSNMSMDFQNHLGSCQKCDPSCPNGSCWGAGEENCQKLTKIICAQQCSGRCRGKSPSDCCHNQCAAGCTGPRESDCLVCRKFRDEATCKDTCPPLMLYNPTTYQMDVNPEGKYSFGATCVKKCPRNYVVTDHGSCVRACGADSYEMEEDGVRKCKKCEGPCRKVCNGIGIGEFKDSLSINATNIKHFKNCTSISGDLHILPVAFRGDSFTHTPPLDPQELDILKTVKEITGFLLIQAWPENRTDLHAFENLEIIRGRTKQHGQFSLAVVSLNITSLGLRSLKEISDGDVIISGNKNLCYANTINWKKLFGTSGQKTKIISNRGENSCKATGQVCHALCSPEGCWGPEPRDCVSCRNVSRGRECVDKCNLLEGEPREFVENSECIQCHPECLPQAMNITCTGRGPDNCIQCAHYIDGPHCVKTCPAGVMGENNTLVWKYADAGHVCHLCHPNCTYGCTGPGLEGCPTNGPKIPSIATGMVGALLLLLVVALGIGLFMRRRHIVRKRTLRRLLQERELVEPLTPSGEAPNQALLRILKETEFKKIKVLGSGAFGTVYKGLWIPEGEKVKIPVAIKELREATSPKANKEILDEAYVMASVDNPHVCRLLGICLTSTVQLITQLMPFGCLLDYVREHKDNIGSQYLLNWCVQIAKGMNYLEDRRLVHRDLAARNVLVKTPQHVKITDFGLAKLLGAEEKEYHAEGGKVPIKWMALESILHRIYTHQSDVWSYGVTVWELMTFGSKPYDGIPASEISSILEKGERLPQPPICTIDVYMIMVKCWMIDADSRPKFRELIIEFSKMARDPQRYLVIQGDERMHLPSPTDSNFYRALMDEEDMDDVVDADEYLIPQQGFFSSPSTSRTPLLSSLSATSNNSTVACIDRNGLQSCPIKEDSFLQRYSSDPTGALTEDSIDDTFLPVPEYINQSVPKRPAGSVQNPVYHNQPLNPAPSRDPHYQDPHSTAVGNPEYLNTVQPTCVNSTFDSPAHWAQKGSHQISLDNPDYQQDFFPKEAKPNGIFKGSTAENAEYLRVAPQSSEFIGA

[8] = molecular target: Follistatin-related protein 3 (Homo sapiens) (UniProt O95633); test: compounds binding follistatin-related protein 3 – biochemical, small-molecule microarray, 635 nm fluorescence, primary screen (AID 1105); conditions: FSTL3 binding, higher = more signal;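 note: score merges emission near 667 nm and signal to noise per printed spot across three slides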
Follistatin-related protein 3 (Homo sapiens), sequence (O95633 whole entry, looked up): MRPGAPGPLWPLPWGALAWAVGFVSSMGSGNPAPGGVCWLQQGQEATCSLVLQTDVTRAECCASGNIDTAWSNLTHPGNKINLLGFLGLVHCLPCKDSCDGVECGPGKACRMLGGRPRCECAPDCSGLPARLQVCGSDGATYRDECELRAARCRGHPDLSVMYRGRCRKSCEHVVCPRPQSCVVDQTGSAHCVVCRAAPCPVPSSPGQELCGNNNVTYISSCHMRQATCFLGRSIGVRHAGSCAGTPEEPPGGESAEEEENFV

[9] = molecular target: Dickkopf-related protein 1 (Homo sapiens) (UniProt O94907); test: small molecules binding DKK1 protein – biochemical, small-molecule microarray, 635 nm fluorescence scan, primary screen (AID 1106); conditions: higher = more signal;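 note: score merges emission near 667 nm with signal to noise over three replicate slides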
Dickkopf-related protein 1 (Homo sapiens), sequence (O94907 whole entry, looked up): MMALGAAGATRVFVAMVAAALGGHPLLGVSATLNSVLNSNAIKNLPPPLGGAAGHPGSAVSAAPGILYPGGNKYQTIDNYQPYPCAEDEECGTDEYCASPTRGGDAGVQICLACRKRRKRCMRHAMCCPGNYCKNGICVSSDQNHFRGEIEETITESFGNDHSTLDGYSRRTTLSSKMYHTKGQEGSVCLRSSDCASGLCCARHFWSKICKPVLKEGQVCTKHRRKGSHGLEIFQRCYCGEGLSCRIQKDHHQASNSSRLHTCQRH

[10] = test system: Inhibin beta A chain (activin A); test: small molecules binding activin A – biochemical, small-molecule microarray, 635 nm fluorescence scan, primary screen (AID 1107); conditions: INHBA, higher = more signal;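 note: mouse activin A protein probed at 4.33 µg/mL on printed slides; score merges bound-protein fluorescence near 667 nm with spot signal-to-noise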
[11] = test system: Human papillomavirus type 1a protein E7 (residues 44-93); test: small molecules binding HPV E7 44-93 – biochemical, small-molecule microarray, residues 44-93, 635 nm fluorescence, primary screen (AID 1108); conditions: fluorescence 635 nm, higher = more signal;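 note: E7 fragment applied at 1 µg/mL in TBST for 1 h at 4 C; score combines spot fluorescence with its signal to noise ratio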
[12] = hepatitis C replication reporter changes, two-sided – Huh7 cells, luciferase reporter, HCV replication inhibitor project, primary screen (AID 1109); conditions: Huh7 HCV replicon luciferase reporter, 48 h; higher = more signal;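 note: huh7 hepatoma cells harbouring a luciferase neomycin HCV replicon reporter; luciferase luminescence as measure of HCV replicon replication; test concentration not given here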
[13] = molecular target: Left-right determination factor 2 (Homo sapiens) (UniProt O00292); test: small molecules binding LEFTY2 protein – biochemical, small-molecule microarray, 635 nm fluorescence scan, primary screen (AID 1110); conditions: higher = more signal
Left-right determination factor 2 (Homo sapiens), sequence (O00292 whole entry, looked up): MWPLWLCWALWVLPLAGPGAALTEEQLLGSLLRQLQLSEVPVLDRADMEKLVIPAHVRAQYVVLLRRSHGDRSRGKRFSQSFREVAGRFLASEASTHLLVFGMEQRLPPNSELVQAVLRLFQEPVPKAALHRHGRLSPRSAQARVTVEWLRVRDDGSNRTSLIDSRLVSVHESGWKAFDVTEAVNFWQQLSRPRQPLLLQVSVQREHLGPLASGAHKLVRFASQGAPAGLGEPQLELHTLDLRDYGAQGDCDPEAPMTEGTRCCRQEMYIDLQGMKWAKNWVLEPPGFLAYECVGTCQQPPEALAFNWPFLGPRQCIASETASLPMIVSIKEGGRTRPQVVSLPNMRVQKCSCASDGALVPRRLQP

[14] = molecular target: Calmodulin-1 (Homo sapiens) (UniProt P0DP23); test: small molecules binding calmodulin-1 with EGTA – biochemical, small-molecule microarray, Cy5-labelled CALM1, profiling panel (AID 1111); conditions: Cy5-CALM1 binding fluorescence, higher = more signal;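 note: labelled calmodulin applied in Tris saline Tween buffer holding calcium plus EGTA and DTT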
[15] = molecular target: Calmodulin-1 (Homo sapiens) (UniProt P0DP23); test: small molecules binding Ca-loaded calmodulin-1 – biochemical, small-molecule microarray, Cy5-labelled CALM1, plus calcium, artefact control for SMM control-protein annotation, profiling panel (AID 1112); conditions: Cy5-CALM1 binding fluorescence, higher = more signal;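 note: score merges spot fluorescence with signal to noise from triplicate slides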
[16] = probe aWnt5a binding to arrayed compounds – biochemical, biotinylated probe, 635/667 nm fluorescence, primary screen (AID 1113); conditions: small-molecule microarray, higher = more signal;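 note: score merges 667 nm fluorescence intensity with signal-to-noise per printed feature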
[17] = probe aShh binding to arrayed compounds – biochemical, biotinylated probe, 635/667 nm fluorescence, primary screen (AID 1114); conditions: small-molecule microarray, higher = more signal;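 note: probe is biotin-labelled aShh protein from a stem cell growth factor screen; measures binding of labelled protein to compounds printed on the slide; score merges feature fluorescence at 667 nm with signal-to-noise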
[18] = probe aNog binding to arrayed compounds – biochemical, biotinylated probe, 635/667 nm fluorescence, primary screen (AID 1115); conditions: small-molecule microarray, higher = more signal;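 note: probe is biotinylated aNog protein used at 0.15 µg/mL for 1 h at 4 C; z-score combines 667 nm fluorescence of each spot with its signal to noise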
[19] = molecular target: Torsin-1A-interacting protein 1 (Homo sapiens) (UniProt Q5JTV8); test: compound microarray binding of lysate hLAP1 – cell lysate, small-molecule microarray, COS7 lysate, 635/667 nm fluorescence, primary screen (AID 1116); conditions: 635 nm fluorescence, higher = more signal
Torsin-1A-interacting protein 1 (Homo sapiens), sequence (Q5JTV8 whole entry, looked up): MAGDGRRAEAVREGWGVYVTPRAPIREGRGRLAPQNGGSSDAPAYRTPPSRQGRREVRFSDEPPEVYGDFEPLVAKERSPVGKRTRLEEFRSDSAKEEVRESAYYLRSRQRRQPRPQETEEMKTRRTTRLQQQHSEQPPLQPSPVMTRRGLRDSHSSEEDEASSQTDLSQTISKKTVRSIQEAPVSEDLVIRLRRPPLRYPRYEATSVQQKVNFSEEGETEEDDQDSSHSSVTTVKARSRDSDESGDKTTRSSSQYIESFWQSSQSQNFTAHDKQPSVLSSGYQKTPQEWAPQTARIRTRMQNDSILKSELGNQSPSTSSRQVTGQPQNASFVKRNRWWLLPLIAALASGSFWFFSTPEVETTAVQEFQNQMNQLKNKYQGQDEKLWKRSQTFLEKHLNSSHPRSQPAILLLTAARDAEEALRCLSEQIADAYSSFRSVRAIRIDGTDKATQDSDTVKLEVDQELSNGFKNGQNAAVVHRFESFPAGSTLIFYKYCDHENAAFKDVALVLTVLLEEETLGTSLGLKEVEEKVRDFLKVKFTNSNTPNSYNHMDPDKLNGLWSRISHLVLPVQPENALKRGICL

[20] = molecular target: Alpha-bungarotoxin (Bungarus multicinctus) (UniProt P60615); test: compounds binding labelled alpha-BTX control protein – biochemical, small-molecule microarray, Alexa647 label, 635/667 nm fluorescence, artefact control for SMM control protein annotation, profiling panel (AID 1117); conditions: alpha-BTX-A647 binding fluorescence, higher = more signal
Alpha-bungarotoxin (Bungarus multicinctus), sequence (P60615 whole entry, looked up): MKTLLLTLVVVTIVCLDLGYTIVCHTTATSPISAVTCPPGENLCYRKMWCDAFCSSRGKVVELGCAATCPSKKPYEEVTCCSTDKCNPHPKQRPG

| Structure (SMILES) | composite z-score [1] | composite z-score [2] | composite z-score [3] | z-score [4] | composite z-score [5] | composite z-score [6] | composite z-score [7] | composite z-score [8] | composite z-score [9] | composite z-score [10] | composite z-score [11] | z-score [12] | composite z-score [13] | composite z-score [14] | composite z-score [15] | composite z-score [16] | composite z-score [17] | composite z-score [18] | composite z-score [19] | composite z-score [20] |
| --- | --- | --- | --- | --- | --- | --- | --- | --- | --- | --- | --- | --- | --- | --- | --- | --- | --- | --- | --- | --- |
| COc1cccc([C@H]2Oc3ccc(OC)cc3C(=NO[C@@H]3O[C@H](COC(C)=O)[C@@H](OC(C)=O)[C@H](OC(C)=O)[C@H]3OC(C)=O)[C@@H]2O)c1 | -0.531 | 0.0366 | -0.0882 | 0.598 (inactive) | 0.261 | -0.157 | 0.344 | 0.0855 | 0.0647 | -0.43 | 0.104 | -1.12 | 0.507 | -0.446 | -0.552 | 0.0206 | 0.137 | 0.124 | -0.178 | -0.275 |
| CCOC(=O)CCN1C(=O)[C@H]2[C@H]3[C@H](O)[C@H](O)CC(=NOCc4ccccc4)[C@H]3CC[C@H]2C1=O | 0.1 | 1.27 | 1.32 | 0.509 (inactive) | -0.556 | -0.395 | 0.193 | -0.828 | -1.06 | 0.288 | -0.207 | 0.676 | 0.389 | -0.205 | -0.329 | -0.174 | -0.0977 | -0.0312 | 0.0908 | 0.857 |
| COC(=O)[C@H]1O[C@@H](c2c(OC)c(OC)c(C)c(OC)c2OC)[C@H](C)[C@@H](O)[C@H]1C | 0.209 | 0.138 | 0.112 | -0.187 (inactive) | 0.798 | 0.824 | 0.0132 | 0.89 | 0.743 | -0.311 | 1.08 | 0.155 | 0.685 | -0.112 | -0.421 | -0.157 | -0.0769 | 0.0947 | 0.407 | 0.101 |
| CCCCC#C[C@@H]1C=C[C@H](Oc2ccc(C(=O)OC)cc2)[C@@H](COC(=O)OCC)O1 | 0.716 | 0.015 | -0.334 | 0.545 (inactive) | 0.785 | 0.277 | 0.385 | 1.05 | 0.414 | 0.273 | 0.42 | -3.22 | 0.494 | -0.184 | -0.581 | -0.0735 | -0.2 | 0.129 | 1.19 | 0.807 |
| COc1ccc(O[C@@H]2[C@H](O)CO[C@H]2C=Cc2ccccc2)cc1 | 0.1 | -0.274 | -0.379 | -0.878 (inactive) | 0.0279 | -0.0395 | -0.033 | -0.267 | -0.275 | 0.799 | -0.206 | 0.388 | -0.547 | -0.248 | -0.246 | -0.0685 | -0.283 | 0.0308 | -0.395 | -0.527 |
| C#CCCCON=C1[C@H]2CCn3c(=O)n(C)c(=O)n3[C@H]2[C@H](O)[C@@H]2O[C@H]12 | 0.325 | -0.316 | -0.548 | 0.0589 (inactive) | 0.478 | 0.832 | 0.719 | 0.938 | 0.811 | 0.213 | 0.371 | 0.818 | 0.503 | -0.266 | -0.792 | -0.0486 | 0.0723 | 0.0762 | 0.35 | 0.0727 |
| COC(=O)CC=C[C@@H](C)[C@@H](C=NOC[C@H]1O[C@H](c2ccccc2)C=C[C@@H]1Oc1ccc(OC)cc1)NS(=O)(=O)c1ccc(C)cc1 | -0.611 | 0.0033 | 0.674 | 0.00198 (inactive) | -0.858 | -1.78 | -0.873 | -1.2 | -0.462 | 0.797 | -1.1 | -0.787 | -0.233 | -1.07 | -0.467 | -0.147 | -0.112 | -0.181 | -0.306 | -0.183 |
| C[C@@H](c1ccccc1)N1C(=O)[C@H]2[C@H]3[C@H](O)[C@H](O)CC(=O)[C@H]3CC[C@H]2C1=O | -0.417 | -0.338 | -0.489 | 0.282 (inactive) | 0.526 | 0.523 | 0.202 | 0.548 | 0.491 | -0.0854 | 0.295 | -0.127 | 0.461 | 0.364 | -0.255 | -0.154 | -0.206 | -0.026 | -0.0326 | -0.0931 |
| O=C1[C@H]2[C@H]3[C@H](O)[C@H](O)CC(=NOC[C@@H](O)COCc4ccco4)[C@H]3CC[C@H]2C(=O)N1C[C@@H]1CCCO1 | 0.717 | -0.369 | -1.4 | 0.273 (inactive) | 0.725 | 1.2 | 0.947 | 0.95 | 1.21 | -0.0262 | -0.317 | -0.205 | 1.19 | -0.428 | -1.53 | -0.0037 | 0.0899 | -0.158 | 0.583 | 0.349 |
| Cn1c(=O)n2n(c1=O)[C@H]1[C@H](O)[C@@H]3O[C@@H]3C(=NOCc3ccccc3)[C@H]1CC2 | 0.421 | -0.263 | -0.374 | 2.48 (inactive) | -0.414 | -0.046 | -0.0492 | -0.136 | -0.0857 | -0.241 | 0.729 | -1.28 | -0.0238 | -0.17 | 0.33 | -0.232 | -0.0339 | -0.0524 | -0.0588 | 0.0868 |
| Cc1cc2c(nc1C)CCCCN2CC(C)ON=C1[C@H]2CCn3c(=O)n(-c4ccccc4)c(=O)n3[C@H]2[C@H](O)[C@@H]2O[C@H]12 (stereo not given in full) | 0.606 | 0.213 | -0.0869 | 0.718 (inactive) | 1.11 | 0.331 | 0.302 | 1.05 | 0.7 | 1.3 | -0.0964 | -4.63 | 0.769 | -0.895 | -1.2 | 0.0839 | 0.258 | 0.0531 | 0.369 | 0.473 |
